This is an account of results in PubChem BioAssay (Tox21).

Molecules are shown by their SMILES. Records with an inconclusive call do not appear. A call without a number means that no potency is given here. Values without a mark were called inactive. Calls of active or inactive are those of the source. Calls come from the whole dose curve; as a rule, active = well fitted inhibition curve with a large enough effect in the repeat runs; inconclusive = weak or mixed curves; inactive = no such curve, though single readings can be large or run the other way.
Potency is the fitted concentration of half-maximal effect.

Sequence of Estrogen receptor (Homo sapiens) (P03372 whole entry, looked up): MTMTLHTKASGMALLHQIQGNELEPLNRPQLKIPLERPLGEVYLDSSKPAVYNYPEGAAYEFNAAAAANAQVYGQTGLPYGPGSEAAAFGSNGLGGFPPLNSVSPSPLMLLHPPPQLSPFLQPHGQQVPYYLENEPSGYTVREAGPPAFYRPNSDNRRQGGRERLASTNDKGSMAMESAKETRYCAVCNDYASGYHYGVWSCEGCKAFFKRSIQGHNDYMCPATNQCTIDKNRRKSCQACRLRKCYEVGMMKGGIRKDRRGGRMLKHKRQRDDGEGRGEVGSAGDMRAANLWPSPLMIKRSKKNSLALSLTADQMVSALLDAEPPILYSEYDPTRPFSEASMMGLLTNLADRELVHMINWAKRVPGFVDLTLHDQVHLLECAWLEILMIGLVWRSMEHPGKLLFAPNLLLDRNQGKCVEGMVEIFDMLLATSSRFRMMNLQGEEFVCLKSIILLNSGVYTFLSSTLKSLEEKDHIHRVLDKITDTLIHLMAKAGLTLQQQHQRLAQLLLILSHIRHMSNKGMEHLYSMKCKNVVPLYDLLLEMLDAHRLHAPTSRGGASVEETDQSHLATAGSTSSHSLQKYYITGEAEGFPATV

The assay concerns the target Estrogen receptor (Homo sapiens) (UniProt P03372). Briefly: qHTS assay to identify small molecule antagonists of the estrogen receptor alpha (ER-alpha) signaling pathway using the BG1 cell line in the presence of 0.1 nM 17-beta-estradiol (AID 1259244). Note: nearly all actives have a fitted effect of over 50% in size. The note with it: VM7Luc4E2 (BG1) ERE-luciferase, antagonist mode, 0.1 nM E2, 22 h; series mostly up to 92.4 µM. From the text:
National Center for Advancing Translational Sciences [NCATS]
NIH Chemical Genomics Center [NCGC]
U.S. Environmental Protection Agency [EPA]
National Institutes of Environmental Health Sciences [NIEHS]
National Toxicology Program [NTP]
U.S. Food and Drug Administration [FDA]
Estrogen receptor (ER), a member of the nuclear hormone receptor plays an important role in development, metabolic homeostasis and reproduction. Two subtypes of ER, ER-alpha and ER-beta, have similar expression patterns with some uniqueness in both types. Endocrine disrupting chemicals (EDCs) and their interactions with steroid hormone receptors like ER causes disruption of normal endocrine function. Therefore, it is important to understand the effect of environmental chemicals in ER signaling pathway. For identifying ER antagonists, VM7Luc4E2 cell line was used to screen against Tox21 compound libraries.
VM7Luc4E2 cell line (provided by Denison MS, University of California) endogenously express full-length ER-alpha and is stably transfected with a plasmid containing four estrogen responsive elements (ERE) upstream of a luciferase reporter gene. The current screening for identification of ER-alpha inhibitors against Tox21 compound libraries used lower concentration (0.1 nM) of 17beta-Estradiol as a stimulator.
Tox21 Assay Protocol Summary:
VM7Luc4E2 cells were cultured in phenol red free assay medium containing 10% charcoal stripped FBS for 5 days prior to the assay. The cells were dispensed at 4,000 cells/well in 4 uL of assay medium into white wall/solid-bottom 1536-well plates (Corning Life Sciences, Corning, NY) using a Multidrop Combi (ThermoFisher Scientific, Waltham, MA) dispenser. After the assay plates were incubated at 37C and 5% CO2 for 24 hr, 23 nL of compounds dissolved in DMSO, positive controls or DMSO only was transferred to the assay plates by a Pintool station (Kalypsys, San Diego, CA). The transfer of compounds was followed by the addition of 1 uL of 0.1 nM (final concentration) agonist (17beta-Estradiol)/assay medium using a Flying Reagent Dispenser (FRD, Aurora Discovery, San Diego, CA). The plates were incubated at 37C and 5% CO2 for 22 hr. For luciferase reporter gene assay, 4 uL of ONE-Glo reagent (Promega Corporation, Madison, WI) was added to each well using the FRD and after 30 min incubation at room temperature luminescence intensity was measured using ViewLux plate reader (PerkinElmer, Shelton, CT).
With `S=C=Nc1cccc2ccccc12`, the Potency is 19.1 µM (active).

As to `CC1(C)CC/C(=C/c2ccc(Cl)cc2)C1(O)Cn1cncn1` (stereo not given), the Potency is 68.2 µM (active).

In the case of `CCOCn1c(-c2ccc(Cl)cc2)c(C#N)c(Br)c1C(F)(F)F`, the Potency was 1.93 µM (active).

With `C[C@@H]1O[C@@H](O[C@H]2C[C@@H](O)[C@]3(CO)[C@H]4[C@H](O)C[C@]5(C)[C@@H](C6=CC(=O)OC6)CC[C@]5(O)[C@@H]4CC[C@]3(O)C2)[C@H](O)[C@H](O)[C@H]1O`, the Potency result was “inactive”.

For the compound `CC(=[OH+])/C=C(/C)[O-].CC(=[OH+])/C=C(\C)[O-].CC(=[OH+])/C=C(\C)[O-].[Al]`, the Potency result is “inactive”.

On to `CCCN(CC)CC1COC2(CCC(C(C)(C)C)CC2)O1` (stereo not given), for which the Potency entry is “inactive”.

Take `CC(C)CC(C)N` (stereo not given): the Potency result is “inactive”.

As to `COC[C@H](C)N(C(=O)CCl)c1c(C)csc1C`, the Potency result was “inactive”.

Consider `CCC(C)(C)C(=O)OC1=C(c2ccc(Cl)cc2Cl)C(=O)OC12CCCCC2`, for which the Potency entry is “inactive”.

Regarding `Cc1ccc(C(=O)Cl)cc1`, the Potency result was “inactive”.

On to `[Cl][Sn]([c]1ccccc1)([c]1ccccc1)[c]1ccccc1`, for which the activity change, negative = inhibition is -95.6% [at 19 µM].

As for `Clc1ccc(Oc2ccccc2)cc1`, the Potency entry was “inactive”.

Turning to `O=C(CCCN1CCC2(CC1)C(=O)NCN2c1ccccc1)c1ccc(F)cc1`, the Potency was 8.41 µM (active).

Take `Clc1ccc(-c2ccccc2)cc1`: the Potency result was “inactive”.

Turning to `N#CCCSCCC#N`, the Potency result is “inactive”.

`CC(C)CCCCCCCOP(=O)(Oc1ccccc1)Oc1ccccc1`: the Potency result was “inactive”.

Consider `Cc1c(Cl)c(=O)oc2cc(OP(=O)(OCCCl)OCCCl)ccc12`, for which the Potency entry is “inactive”.

Take `C[C@H]1O[C@@H](O[C@H]2[C@@H](O)C[C@H](O[C@H]3[C@@H](O)C[C@H](O[C@H]4CC[C@@]5(C)[C@H](CC[C@@H]6[C@@H]5CC[C@]5(C)[C@@H](C7=CC(=O)OC7)CC[C@]65O)C4)O[C@@H]3C)O[C@@H]2C)C[C@H](O)[C@@H]1O`: the Potency entry is “inactive”.

`CC(C)(c1ccc(O)c(-c2ccccc2)c1)c1ccc(O)c(-c2ccccc2)c1`: the Potency is 48.6 µM (active).

Regarding `O=C(O)c1cc[c]([Hg][Cl])cc1`, the Potency result was “inactive”.

Regarding `COC(=O)N(C(=O)N1COC2(C(=O)OC)Cc3cc(Cl)ccc3C2=N1)c1ccc(OC(F)(F)F)cc1` (stereo not given), the Potency result is “inactive”.

Turning to `CCOC(=O)C1(c2ccccc2)CCN(CCC(C#N)(c2ccccc2)c2ccccc2)CC1`, the Potency entry is “inactive”.

Turning to `CC(=O)c1cc(C(C)(C)C)cc2c1CCC2(C)C`, the Potency entry was “inactive”.

Turning to `CCCCCCCCCCCCBr`, the Potency result is “inactive”.

Take `CC(=O)C(Cl)(Cl)Cl`: the Potency is 11.8 µM (active).

Regarding `C1CCC2CCCCC2C1` (stereo not given), the Potency entry was “inactive”.

In the case of `COP(=O)(OC)SCn1c(=O)oc2cc(Cl)cnc21`, the Potency entry was “inactive”.

Turning to `CCCCCCCCCCCCCCCCCCn1cc[n+](C)c1`, the Potency was 15.3 µM (active).

As for `Oc1cccc(-c2ccccc2)c1`, the Potency entry is “inactive”.

As for `BrCC(Br)c1ccccc1` (stereo not given), the Potency result was “inactive”.

With `COc1cc(C=O)cc2c1[C@H](COC(N)=O)[C@]1(OC(C)=O)ON2C[C@H]2[C@@H]1N2C(C)=O`, the Potency is 0.154 µM (active).

As for `COc1cccc2c1C(=O)c1c(O)c3c(c(O)c1C2=O)C[C@@](O)(C(=O)CO)CC3OC1CC(N2CCOC(OC)C2)C(O)C(C)O1` (stereo not given in full), the Potency is 0.15 µM (active).

As for `Oc1ccccc1Br`, the Potency result was “inactive”.

Regarding `COCC(=O)N(c1c(C)cccc1C)[C@H](C)C(=O)OC`, the Potency entry is “inactive”.

For `Cn1[nH]nnc1=S`, the Potency entry was “inactive”.

In the case of `O=C(O)COc1nc(Cl)c(Cl)cc1Cl`, the Potency result is “inactive”.

As for `COc1ccc(OC)c(C=O)c1`, the Potency entry was “inactive”.

Consider `O=C(CCl)Nc1ccccc1`, for which the Potency was 61.1 µM (active).

For `CCc1cc(C)cc(CC)c1-c1c(OC(=O)C(C)(C)C)n2n(c1=O)CCOCC2`, the Potency entry is “inactive”.

Take `CC(C)(COCC1CO1)COCC1CO1` (stereo not given): the Potency result was “inactive”.
